MEX-5 binding: C. elegans MEX-5 TCR-2 RNA binding activity. Q9XUB2. MEX-5/FITC-TCR2 RNA binding, fluorescence polarization; stronger effect = lower value. activity score (negative = inhibition of binding), % at 10 µM. 300,000 tested, 0.38% active;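 active means inhibition past about -25% in most replicates, and total fluorescence under double the plate's negative control median, limit read from the data; inconclusive means replicates evenly split on the limit, or fluorescence at least double controls; inactive means too little inhibition in most replicates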
Target sequence (Q9XUB2 whole entry, looked up): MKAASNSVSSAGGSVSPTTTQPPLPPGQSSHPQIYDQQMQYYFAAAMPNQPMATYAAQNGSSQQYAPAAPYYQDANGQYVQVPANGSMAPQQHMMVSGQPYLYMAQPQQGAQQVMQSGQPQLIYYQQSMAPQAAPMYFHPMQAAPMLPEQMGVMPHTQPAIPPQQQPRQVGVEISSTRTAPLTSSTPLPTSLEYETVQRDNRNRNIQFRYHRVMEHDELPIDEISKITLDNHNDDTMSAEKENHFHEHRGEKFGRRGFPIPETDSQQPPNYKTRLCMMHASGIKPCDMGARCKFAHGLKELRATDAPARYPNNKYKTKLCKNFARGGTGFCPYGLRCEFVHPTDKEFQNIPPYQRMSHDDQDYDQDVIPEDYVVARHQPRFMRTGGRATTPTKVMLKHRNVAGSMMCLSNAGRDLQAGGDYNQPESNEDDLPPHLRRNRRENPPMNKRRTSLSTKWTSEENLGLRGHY
EBNA-1 inhibitor: blocks EBNA-1 binding to DNA; AID 1950; 300,000 tested, 0.34% active; EBNA-1 DNA binding, fluorescence polarization; inhibition, % at 14.8 µM; in the data active means inhibition above about 28%
EBV gp42 inh: blocks Epstein-Barr virus glycoprotein 42 binding | 220,000 tested, 0.42% active | Fluorescence polarization binding assay, mP read-out | inhibition, % (tested at 21.74 µM) | Q1HVG2; in the data active means inhibition above about 50%
ZTA counter: blocks Epstein-Barr virus ZTA, an EBNA-1 counter-screen; P03206; ZTA-DNA binding, fluorescence polarization; inhibition, % at 11 µM; 320,000 tested, 0.15% active; AID 2234; in the data active means inhibition above about 33%
Hits are given with their value. The list is not random: actives were taken first. Their share in the collection is about 1%.

For CNC(=O)C1CC(=O)N(c2ccc(F)c(Cl)c2)C1 (stereo not given) the results were MEX-5 binding inactive, EBNA-1 inhibitor inactive, EBV gp42 inh inactive and ZTA counter inactive.
Screening O=C(/C=C/c1c(F)cccc1Cl)NCCCN1CCOCC1 returned MEX-5 binding inactive, EBNA-1 inhibitor inactive and ZTA counter inactive.
Screening O=S(=O)(c1ccc(Br)cc1)N1CCC2(CC1)OCCO2 returned MEX-5 binding inactive, EBNA-1 inhibitor inactive and ZTA counter inactive.
Screening CCN1C(=O)/C(=C/c2c(C)nn(C)c2C)SC1=S returned MEX-5 binding -30, EBNA-1 inhibitor inactive, EBV gp42 inh inactive and ZTA counter inactive.
For CC(=O)N1CC=C2C(C#N)=C(N)C(C#N)(C#N)[C@H](c3ccoc3)[C@H]2C1 the results were MEX-5 binding inactive, EBNA-1 inhibitor inactive, EBV gp42 inh inactive and ZTA counter inactive.
`COc1cccc(-c2nc(CS(=O)(=O)CC(=O)Nc3ccccc3Cl)c(C)o2)c1` gave MEX-5 binding inactive, EBNA-1 inhibitor inactive and ZTA counter inactive.
For COC(=O)COc1ccc2c(-c3ccc(OC)cc3)cc(=O)oc2c1 the results were MEX-5 binding inactive, EBNA-1 inhibitor inactive, EBV gp42 inh inactive and ZTA counter inactive.
COC(=O)c1ccccc1NC(=O)CCS(=O)(=O)c1ccc(Br)cc1 was read as MEX-5 binding inactive and EBV gp42 inh 75.5.
For COc1ccc(/C=C2\CCCC(C(=O)C(F)(F)F)=C2O)cc1OC the results were MEX-5 binding -34.2, EBNA-1 inhibitor inactive, EBV gp42 inh inactive and ZTA counter inactive.
Screening CN(C)c1cccc(C(=O)OCc2cc(=O)oc3cc(O)ccc23)c1 returned MEX-5 binding inactive, EBNA-1 inhibitor inactive, EBV gp42 inh 52 and ZTA counter inactive.
For N#C/C(=C/c1ccc(N2CCCCCC2)o1)c1cccc(F)c1 the results were MEX-5 binding inactive, EBNA-1 inhibitor inactive, EBV gp42 inh inactive and ZTA counter inactive.
COc1ccc(NC(=O)CCCNC(=O)Cn2cnc3sc(C)c(C)c3c2=O)cc1OC was read as MEX-5 binding inactive, EBNA-1 inhibitor inactive and ZTA counter inactive.
For CCOC(=O)c1oc2cc(O)ccc2c(=O)c1-c1ccccc1OC the results were MEX-5 binding inactive, EBNA-1 inhibitor inactive, EBV gp42 inh inactive and ZTA counter inactive.
`CSCC(C)N1CCC(Oc2cccc(C(=O)NCc3ccccn3)c2)CC1` (stereo not given) gave MEX-5 binding -29, EBNA-1 inhibitor inactive and ZTA counter inactive.
CCOC(=O)c1oc2cc(OCC(=O)OC)ccc2c(=O)c1-c1ccc(OC)c(OC)c1 was read as MEX-5 binding inactive, EBNA-1 inhibitor inactive, EBV gp42 inh 51 and ZTA counter inactive.
`CNc1c(N)n(Cc2ccccc2)c(=O)[nH]c1=O` gave MEX-5 binding -32, EBNA-1 inhibitor inactive, EBV gp42 inh 50 and ZTA counter inactive.
Screening CN(Cc1cccc(Cl)c1)C(=O)C1CCC(=O)N(C2CC2)C1 (stereo not given) returned MEX-5 binding inactive, EBNA-1 inhibitor inactive and ZTA counter inactive.
`COc1ccc(C(C)=O)cc1CC(=O)Nc1cccc(S(=O)(=O)N2CCOCC2)c1` gave ZTA counter inactive.
`COc1ccc(C2OC34CCCCC3C(C#N)(C#N)C2(C#N)C(=N)O4)cc1` (stereo not given) gave MEX-5 binding -84.5, EBNA-1 inhibitor inactive, EBV gp42 inh inactive and ZTA counter inactive.
`O=C1c2ccccc2C(=O)c2[nH]cnc21` gave MEX-5 binding inconclusive and EBV gp42 inh inactive.
Screening Cc1cccc(N2C(=O)c3cccc4c(N(C)CCO)ccc(c34)C2=O)c1 returned MEX-5 binding inconclusive, EBNA-1 inhibitor inactive, EBV gp42 inh 157 and ZTA counter inactive.
For CSc1nc(SCC(=O)O)c2sc3nc(-c4ccccc4)c4c(c3c2n1)CCC4 the results were MEX-5 binding inactive and EBV gp42 inh 53.
For COc1cc(CCC(=O)N2CCN(c3ccc(N4CCOCC4)nn3)CC2)cc(OC)c1OC the results were MEX-5 binding inactive, EBNA-1 inhibitor inactive, EBV gp42 inh inactive and ZTA counter inactive.
Screening COc1ccc(Nc2nc(=O)c3cc([N+](=O)[O-])ccc3s2)cc1 returned MEX-5 binding inactive and EBV gp42 inh 61.

Screening results: PubChem, several laboratories
